Drawing on PubChem BioAssay (EPA / NIEHS), this text covers outcome and AC50 for 38 molecules.

SMILES strings stand for the structures. Several values for one entry are separate records, joined by “and”; a condition that tells them apart may be missing. Equal values may be shown once. Records with an inconclusive call do not appear. Some structures have more than one record in an assay (separate samples or runs), and their calls can disagree. Activity calls are given as the source filed them. Rule for the calls: active = hit-call score of the fitted dose curve at least 0.9, where 1 is the maximum; inconclusive = response in the unintended direction; inactive = score below 0.9.

Sequence of Estrogen receptor (Homo sapiens) (P03372 whole entry, looked up, the tested form may be a part): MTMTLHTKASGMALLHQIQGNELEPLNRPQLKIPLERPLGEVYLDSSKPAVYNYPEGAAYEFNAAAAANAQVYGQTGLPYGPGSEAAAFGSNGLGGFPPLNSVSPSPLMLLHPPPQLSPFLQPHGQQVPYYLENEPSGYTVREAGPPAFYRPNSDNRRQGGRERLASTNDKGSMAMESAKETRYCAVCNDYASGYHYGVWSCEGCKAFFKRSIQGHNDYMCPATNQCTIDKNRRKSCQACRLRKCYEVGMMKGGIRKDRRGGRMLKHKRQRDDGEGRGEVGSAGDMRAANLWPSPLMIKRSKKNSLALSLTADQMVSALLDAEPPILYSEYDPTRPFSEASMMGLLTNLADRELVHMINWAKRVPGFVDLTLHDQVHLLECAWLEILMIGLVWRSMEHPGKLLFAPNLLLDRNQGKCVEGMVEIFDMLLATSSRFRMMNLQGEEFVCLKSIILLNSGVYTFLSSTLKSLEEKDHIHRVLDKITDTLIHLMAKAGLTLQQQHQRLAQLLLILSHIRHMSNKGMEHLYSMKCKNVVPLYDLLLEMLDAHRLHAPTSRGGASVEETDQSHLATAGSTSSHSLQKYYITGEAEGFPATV

The assay addresses Estrogen receptor (Homo sapiens) (UniProt P03372). The experiment in a line: ATG_ERa_TRANS: Attagene TRANS-FACTORIAL HepG2 Assay for human Estrogen Receptor alpha (ERa) (AID 2282970). Conditions: HepG2 Attagene TRANS ERa GAL4 reporter, mRNA. How it is done: ATG_TRANS is a cell-based, multiplexed-readout assay that uses HepG2, a human liver cell line, with measurements taken at 24 hours after chemical dosing in a 24-well plate.ATG_ERa_TRANS is one of 30 assay component(s) measured or calculated from the ATG_TRANS assay. It is designed to make measurements of mRNA induction, a form of inducible reporter, as detected with fluorescence intensity signals by Reverse transcription polymerase chain reaction (RT-PCR) and Capillary electrophoresis technology.Data from the assay component ATG_ERa_TRANS was analyzed into 1 assay endpoint. This assay endpoint, ATG_ERa_TRANS, was analyzed in the positive analysis fitting direction relative to DMSO as the negative control and baseline of activity. Using a type of inducible reporter, measures of mRNA for gain-of-signal activity can be used to understand the reporter gene at the transcription factor-level as they relate to the gene ESR1. Furthermore, this assay endpoint can be referred to as a primary readout, because this assay has produced multiple assay endpoints where this one serves a reporter gene function. To generalize the intended target to other relatable targets, this assay endpoint is annotated to the nuclear receptor intended target family, where the subfamily is steroidal.
Human liver HepG2 cells are transiently transfected with multiple reporter transcription units (MRTUs) in 6-well plates using FuGene 6 reagent (Roche; 3 ml FuGene/1 mg DNA). The MRTU constructs are regulated by a cis-regulating element (promoter). […] A major difference between the CIS and TRANS system is that in CIS activities of endogenous TFs are measured, whereas the TRANS assay evaluates changes in activities of exogenous, chimeric NR-Gal4 proteins. […] At the end of 24 hour incubation, total RNA was isolated using TriZol reagent (Invitrogen). The isolated RNA is then reverse-transcribed using oligo(dT) primer and Mo-MLV reverse transcriptase (Invitrogen) with DNAse I (Ambion) treatment for 30 min. The one-tenth of the produced cDNA was amplified by PCR using Taq DNA polymerase (Invitrogen) and two reporter sequence-specific primers. The PCR products were fluorescently labeled by primer extension with 6-arboxyfluorescein (6-FAM) 5'-labeled reporter sequence-specific primer (2 min at 95 C, 20 s at 68 C and 10 min at 72 C) and these products were digested with 5U of HpaI (New England Biolabs) for 2h at 37 C. […] The raw capillary electrophoresis data was processed using Attagraph software (Attagene).
`OC(CCl)CCl`: the molecule was classed as inactive. `CCCCCCCCCCCCCCCCOS(=O)(=O)O`: the molecule was called inactive.

In the case of `NC(=O)N1c2ccccc2C=Cc2ccccc21`, the molecule was called inactive. Take `CNC(C)=O`: the result was inactive. `NNC(=O)c1ccncc1`: the result was inactive. For `COS(C)(=O)=O`, the molecule was called inactive. For `CC(C)c1nnc2ccc(-c3ocnc3-c3cc(F)ccc3F)cn12`, the molecule was classed as inactive. For `CCCC(CCC)C(=O)O`, the molecule was called inactive. `O=C(Cl)C(F)(F)C(F)(F)C(F)(F)C(=O)Cl`: the result was inactive. On the same count and under the same terms, in the case of `C=CN1CCCC1=O` it was “inactive”; in that of `O=S(=O)(O)c1ccc(N=Nc2c(O)ccc3cc(S(=O)(=O)O)ccc23)cc1`, “inactive”. Usually AC50 stands for the concentration giving half of the maximal activity seen. For the molecule `OC(O)(C(F)C(O)(O)C(F)(F)F)C(F)(F)F`, the AC50 is 194 µM (active) and the call was inactive. On to `Cc1nccn1-c1ccc(Sc2cccc(C3(C(N)=O)CCOCC3)c2)cc1`, for which the result was inactive.

Turning to `CCCCCCCC/C=C\CCCCCCCC(=O)OC[C@@H](O)[C@H]1OC[C@H](O)[C@H]1O`, the molecule was called inactive.

For the molecule `OC(Cn1cncn1)(Cn1cncn1)c1ccc(F)cc1F`, the molecule was called inactive. On to `Cn1c(=O)c2[nH]cnc2n(C)c1=O`, for which the outcome was inactive. Turning to `COCc1nnc(-c2ccc[n+]([O-])c2)n1-c1c(Cl)c(Cl)cc2[nH]c(=O)c(=O)[nH]c12`, the call was inactive. Regarding `OCc1c[nH]c2ccccc12`, the AC50 was 5.36 µM (active) [middle of 5 runs]. On to `CCOC(N)=O`, for which the molecule was classed as inactive. Consider `O=C1CN(N=Cc2ccc([N+](=O)[O-])o2)C(=O)N1`, for which the AC50 was 32.1 µM (active). With `CCCCCCCCCCCCCCO`, the outcome was inactive. Turning to `C[Si](C)(C)C(F)(F)C(F)(F)C(F)(F)F`, the result was inactive. In the case of `FC(F)(F)C(F)(F)C(F)(F)C(F)(F)C(F)(F)C(F)(F)I`, the AC50 was 13.7 µM (active) and 17 µM (active).

For the molecule `c1ccc2c(c1)-c1cccc3c1c-2cc1ccccc13`, the result was inactive. Take `FC(F)=C(F)C(F)(F)C(F)(F)C(F)(F)C(F)(F)C(F)(F)C(F)(F)F`: the AC50 is 12.9 µM (active) and the result was inactive. For the molecule `CC(=O)c1ccccc1`, the molecule was classed as inactive.

As for `CCOc1ccc2[nH]cc(C(=O)NCc3ccccc3)c(=O)c2n1`, the molecule was called inactive. As for `FC(F)C(F)(F)COCC1CO1` (stereo not given), the AC50 is 82 µM (active) and 39.8 µM (active). In the case of `OCCC(F)(F)C(F)(F)C(F)(F)C(F)(F)F`, the outcome was inactive. Turning to `CCn1nc(C)c2c1C(=O)NCC(c1ccc(O)cc1)=N2`, the call was inactive.

As to `Cc1ccc(S(=O)(=O)NC(=O)NN2CCCCCC2)cc1`, the result was inactive. With `C[C@@H](Oc1ccc(CNC(=O)c2cccnc2Oc2ccc3c(c2)OCO3)c(F)c1)C(=O)O`, the molecule was called inactive. `O=C(O)c1ccc2c(c1)nc(C(=O)NC1CCN(C3CC3)CC1)n2Cc1cc(-c2ccc(Cl)s2)on1`: the call was inactive. Take `O=C(N[C@H](CO)[C@H](O)c1ccc([N+](=O)[O-])cc1)C(Cl)Cl`: the result was inactive.

Regarding `O=C(NO)C1(NS(=O)(=O)c2ccc(Oc3ccc(F)cc3)cc2)CCOCC1`, the molecule was called inactive.

`S=P(N1CC1)(N1CC1)N1CC1`: the result was inactive. On to `OCC(CO)(CO)CO`, for which the molecule was classed as inactive. For `CCc1ccc(O)c(C(C)(C)C)c1`, the AC50 was 24.2 µM (active).
